# The list is not random: actives were taken first. Their share in the collection is about 4.6%.
# Vaccinia mCherry: inhibitors of vaccinia virus infection (mCherry reporter signal) | Vaccinia virus mCherry reporter infection, fluorescence | hit rate 0.63% among 310,000 | Potency, µM (titrated, usually from 36.5 µM), for inactives: at the top dose activity change, negative = inhibition, hits mostly inhibitors; calls by dose curve; tested in A549 cells; note: nearly all actives have a fitted effect of over 35% in size
# VACV Venus inh: vaccinia inhibition (Venus reporter) | Vaccinia virus Venus reporter expression, fluorescence | Potency, µM (series often up to 36.5 µM), for inactives: top-dose activity change, negative = inhibition, hits mostly inhibitors | hit rate 0.46% among 330,000 | AID 720580; calls by dose curve; tested in A549 cells; note: nearly all actives have a fitted effect of over 30% in size
# LASV entry inh: inhibitors of Lassa virus binding or cell entry; Potency, µM (top dose mostly 37.9 µM), for inactives: top-dose activity change, negative = inhibition, actives largely listed as inhibitors; Lassa virus pseudotype entry inhibition, cell reporter; hit rate 1.2% among 300,000; calls by dose curve; tested in HEK293 cells; note: nearly all actives have a fitted effect of over 50% in size
# HCV inh: HCV inhibition; Potency, µM (doses to about 41.8 µM), for inactives: top-dose activity change, negative = inhibition, actives largely listed as inhibitors; hit rate 3.4% among 340,000; AID 651820; Huh7.5.1 HCVcc-Cre infection, luciferase reporter, 44 h; active = well fitted inhibition curve with a large enough effect; inconclusive = small, poorly fitted or top-dose-only effect, or another doubt; inactive = no such curve, though single readings can be large or run the other way
#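 HCVcc-Cre virus at an moi near 0.5 was added right after compound to cells cultured 4 h from seeding (1,000 cells/well). Luciferase activity was determined 44 h later, 15 min after substrate addition at RT.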
# MARV entry inh: Marburg virus entry inhibition. Marburg virus pseudotyped entry inhibition, cell reporter. Potency, µM (top dose mostly 37.8 µM), for inactives: at the highest dose activity change, negative = inhibition, hits mostly inhibitors. hit rate 1.8% among 300,000. AID 540276; calls by dose curve; tested in HEK293 cells
# Active calls of the source: *; i = inactive; ? = inconclusive; · = no result shown; [ ] = remark or other dose. % is set by controls: 0 for no effect and ±100 for the full control effect; potency is the fitted concentration of half-maximal effect.
SMILES,Vaccinia mCherry,VACV Venus inh,LASV entry inh,HCV inh,MARV entry inh
O=C(COc1ccccc1Cl)Nc1ccc(S(=O)(=O)N2CCOCC2)cc1,i,-8%,-14%[46.1 µM],-5%,?
O=C(CCC(=O)NNC(=O)COc1ccc(Br)cc1)NCc1ccccc1,-1%,-11%,8%,-2%,?
Cc1nn(C)c(C)c1/C=C/C(=O)O,-18%,-10%,·,8%,·
N#Cc1cn(C2OC(CO)C(O)C2O)c2ncnc(N)c12 (centres undefined),?,?,0.63µM*,?,?
CCc1c(-c2ccccc2)nc2sc3c(c2c1N)CCCC3,?,?,?,25µM*,?
COc1ccc(CNCc2c(C(=O)O)c(C)n(Cc3ccc(Cl)cc3)c2C)c(OC)c1,i,-3%,-14%[46.1 µM],·,-15%[46.1 µM]
COC(=O)CCC(=O)NC(=S)Nc1ccc(S(=O)(=O)Nc2cc(OC)nc(OC)n2)cc1,-14%,-10%,9%,7%,35%
O=C(Cn1ccn(-c2ccc(F)cc2)c(=O)c1=O)Nc1ccc(F)cc1,-6%,-6%,3%[46.1 µM],·,·
CN(Cc1ccccc1)S(=O)(=O)c1ccc(NC(=S)NC(=O)C2CCCCC2)cc1,?,-27%,-11%,10µM*,?
COc1cc2c(cc1OC)C(Cc1ccc(O)cc1)NCC2 (centres undefined),-15%,-7%,-1%,-3%,?
CCC(CC)C(=O)N(CCc1ccc(OC)cc1)Cc1nc2ccccc2c(=O)[nH]1,-17%,-27%,?,22µM*,?
O=C1CCCCC1Nc1ccc2ccccc2c1 (centres undefined),?,-17%,?,?,3.5µM*
CC(C)(C)c1ccc(-c2cc(C(=O)NNC(=O)Nc3ccccc3)c3ccccc3n2)cc1,-14%,?,5.6µM*,?,?
c1ccc(Nc2nc(-c3ccccc3)nc3ccccc23)cc1,·,·,·,14µM*,·
O=C(Nc1nc(-c2ccc(Cl)cc2Cl)cs1)c1ccc(OCC2CCCO2)cc1 (centres undefined),i,4%,?,8.9µM*,?
O=C1Nc2cc(C(=O)NCCN3CCCCCC3)ccc2S/C1=C/c1ccccc1F,?,13µM*,·,·,·
CCN(CC)Cc1cc(Nc2c3ccccc3nc3c4ccccc4n(C)c23)cc(CN(CC)CC)c1O,-21%,11µM*,11µM*,?,?
CCc1c(-c2ccccc2)nc2nc(C)c(C)nn12,?,?,·,-24%,·
COc1cc(OC)c(-c2nnc3n(CCc4ccccc4)c(=O)c4ccccc4n23)cc1OC,·,·,·,-10%,·
O=C1/C(=C/c2cccs2)N=C(c2cccs2)N1Nc1ccccc1,·,-17%,1%,14µM*,?
O=C(Nc1ccc(CN2CCOCC2)cc1)c1ccc(-c2cccc([N+](=O)[O-])c2)o1,·,·,·,32µM*,·
CCCN1CCN(CC2=C(C(=O)OCC)C(c3cccc(OC)c3OC)NC(=O)N2)CC1 (centres undefined),-2%,6%,16%[46.1 µM],·,3%[46.1 µM]
O=C(COCc1cc(-c2ccc3c(c2)OCO3)on1)Nc1cccc(O)c1,-16%,-10%,4%[46.1 µM],·,·
CCOC(=O)C1CCCN(C(=O)c2cc(S(=O)(=O)Nc3ccccc3OC)ccc2C)C1 (centres undefined),i,-18%,?,10µM*,13%[46.1 µM]
O=C(Nc1ccc2c(c1)OCO2)c1cc(-c2ccc(Cl)cc2)on1,-9%,8%,29%[46.1 µM],·,-6%[46.1 µM]
SMILES,Vaccinia mCherry,VACV Venus inh,LASV entry inh,HCV inh,MARV entry inh
Cc1ccc(C(=O)c2cn(Cc3c(F)cccc3Cl)c3nc(C)ccc3c2=O)cc1,-24%,-19%,9%[46.1 µM],·,-2%[46.1 µM]
C[C@@H]1CC2=CCCC2[C@]2(O1)C(=O)Nc1cccc(Br)c12 (some centres undefined),·,·,·,·,1%[14.2 µM]
CO[C@@]12[C@@H]3N[C@@H]3CN1C1=C(C(=O)C(N)=C(C)C1=O)[C@@H]2COC(N)=O,5.6µM*,2.5µM*,?,?,?
CCOC(=O)C1CCCN(C(=O)c2cc(Nc3ccc(OC)c(OC)c3)nc3ccccc23)C1 (centres undefined),-20%,-17%,-15%,?,11µM*
COC(=O)N/N=C/c1cn(CCOc2ccccc2OC)c2ccccc12,·,·,·,-3%,·
Nc1ncnc2c1ncn2[C@@H]1O[C@H](CO)[C@@H](O)[C@H]1O,-12%,0%,11%,?,17%

# Source: PubChem BioAssay
